Unmarked numbers belong to inactive results. Calls come from the whole dose curve; as a rule, active = well fitted curve in the direction sought with a large enough effect in the repeat runs; inconclusive = weak or mixed curves; inactive = flat fitted curve, though single readings scatter.
experiment: qHTS assay to test for compound auto fluorescence at 460 nm (blue) in HepG2 cells (AID 720687); conditions: autofluorescence 405/460 nm, 1 h; series mostly up to 46 µM; fluorescence, % of fluorescent control: at the top concentration
From the text: U.S. Tox21 Program National Center for Advancing Translational Sciences [NCATS] NIH Chemical Genomics Center [NCGC] U.S. Environmental Protection Agency [EPA] National Institutes of Environmental Health Sciences [NIEHS] National Toxicology Program [NTP] U.S. Food and Drug Administration [FDA] Tox21 Assay Overview: Compound auto fluorescence often interferes with screening of the compound library against various biological targets and signaling pathways. Some of these compounds may have fluorophoric properties. Such properties may interfere with the assay outputs resulting in false positives and/or negatives. To decrease such complications and ensure the compound activities are relevant in terms of biological response, the Tox21 10K compound library was screened for auto fluorescence. From the fluorophores used as reporter signals in our screening assays, the auto fluorescence equivalencies of compounds against three fluorophores have been evaluated: Triamterene, Fluorescein and Rose Bengal sodium for blue, green and red fluorescence, respectively. The fluorescence intensities were measured using Excitation/Emission wavelengths at 405/460nm, 485/535nm and 540/590nm for blue, green and red labels, respectively. This assay includes the blue fluorescence data.
Tox21 Assay Protocol Summary: 2,000 HepG2 cells in 5 uL of culture medium (MEM containing 10% FBS) per well were dispensed into black wall/clear bottom 1536-well plates using a Multidrop Combi Dispenser (ThermoFisher Scientific, Waltham, MA). The assay plates were incubated overnight at 37 C to allow cell attachment to the well bottom, followed by the transfer of 23 nL compound or DMSO vehicle by a pintool work station (Kalypsys , San Diego, CA). After the assay plates were incubated for 1 hr at 37 C and 5% CO2, fluorescence intensities in the assay plates were measured by an Envision (PerkinElmer, Shelton, CT) plate reader using three labels for measuring blue, green and red fluorescence at […] 460, 535 and 590 nm respectively.
% is set by controls: 0 for no effect and ±100 for the full control effect.

Structure (SMILES)	fluorescence, % of fluorescent control
CCc1ccc(S(=O)(=O)O)cc1	-0.0381%
CC1(C)S[C@@H]2[C@H](NC(=O)C(C(=O)O)c3ccsc3)C(=O)N2[C@H]1C(=O)O (stereo not given in full)	-0.0014%
CCOC(=O)[C@H](CCc1ccccc1)N[C@@H](C)C(=O)N1CC2(C[C@H]1C(=O)O)SCCS2	0.0118%
COc1cc2[nH]c(C)c(CCN3CCN(c4ccccc4)CC3)c2cc1OC	0.316%
CC(=O)N(CC(C)C(=O)O)c1c(I)cc(I)c(N)c1I (stereo not given)	-0.0003% [at 18.6 µM]
O=C(CCCN1CCC(C(=O)c2ccc(F)cc2)CC1)c1ccc(F)cc1	0.0544%
CC(=O)OCC(=O)[C@@]12OC3(CCCC3)O[C@@H]1C[C@H]1[C@@H]3CCC4=CC(=O)C=C[C@]4(C)[C@@]3(F)[C@@H](O)C[C@@]12C	0.0055%
CNc1cc(OC)c(C(=O)N[C@H]2CCN(Cc3ccccc3)[C@H]2C)cc1Cl	-0.057%
CCCCCCCCCCCCCCCCCCCCCC(=O)Nc1ccn([C@@H]2O[C@H](CO)[C@@H](O)[C@@H]2O)c(=O)n1	-0.0033%
Cc1c(O)cc2c(c1C)O[C@](C)(CCC[C@H](C)CCC[C@H](C)CCCC(C)C)CC2	0.0076%
CO[C@H]1C[C@H](O[C@H]2[C@H](C)O[C@@H](O[C@@H]3/C(C)=C/C[C@@H]4C[C@@H](C[C@]5(C=C[C@H](C)[C@@H](C6CCCCC6)O5)O4)OC(=O)[C@@H]4C=C(C)[C@@H](O)[C@H]5OC/C(=C\C=C\[C@@H]3C)[C@]54O)C[C@@H]2OC)O[C@@H](C)[C@@H]1O	0.0887%
C=CCCCCCCCCC(=O)OC	-0.154%
COc1ccc2c(c1)N(C[C@H](C)CN(C)C)c1ccccc1S2	0% [at 18.6 µM]
NC(=O)OCC(O)COc1ccc(Cl)cc1 (stereo not given)	0.0721% [at 18.6 µM]
COc1cc(NCCCC(C)N)c2ncccc2c1 (stereo not given)	0.424%
Cc1nnc(C(C)C)n1C1C[C@H]2CC[C@@H](C1)N2CC[C@H](NC(=O)C1CCC(F)(F)CC1)c1ccccc1 (stereo not given in full)	-0.0095%
CO[C@H]1C[C@@H]2CC[C@@H](C)[C@@](O)(O2)C(=O)C(=O)N2CCCC[C@H]2C(=O)O[C@H]([C@H](C)C[C@@H]2CC[C@@H](OC(=O)C(C)(CO)CO)[C@H](OC)C2)CC(=O)[C@H](C)/C=C(\C)[C@@H](O)[C@@H](OC)C(=O)[C@H](C)C[C@H](C)/C=C/C=C/C=C/1C	0.0609%
CCCCCCCCCCCCOCCCN	0.115%
O=C(NNCS(=O)(=O)O)c1ccncc1	0.0681%
CO[C@H]1C=CO[C@@]2(C)Oc3c(C)c(O)c4c(O)c(c5c(nc6cc(C)ccn65)c4c3C2=O)NC(=O)/C(C)=C\C=C[C@H](C)[C@H](O)[C@@H](C)[C@@H](O)[C@@H](C)[C@H](OC(C)=O)[C@@H]1C	-0.121%

Structure (SMILES)	fluorescence, % of fluorescent control
C=CC1=C(C)C2=CC3=NC(=C(CC(=O)[O-])C4=NC(=C(C)C4=C([O-])[O-])C=c4[n-]c(c(C)c4CC)=CC1=N2)C(CCC(=O)[O-])C3C.[Cu+2].[Na+].[Na+].[Na+] (stereo not given)	0.0766%
COc1ccc(CCNCC(O)COc2cccc(C)c2)cc1OC (stereo not given)	-0.0178%
CC#CCC(C)[C@H](O)/C=C/[C@@H]1[C@H]2C/C(=C/CCCC(=O)O)C[C@H]2C[C@H]1O (stereo not given in full)	0.0513%
OCC(S)CS (stereo not given)	-0.009%
O=C(O)c1cccc(/C=C2/C[C@@H]3[C@@H](/C=C/[C@@H](O)C4CCCCC4)[C@H](O)C[C@@H]3O2)c1	0.0154%
CN[C@@H]1[C@@H](O)[C@@H](O[C@@H]2[C@@H](O)[C@H](OC3OC(CN)=CCC3N)[C@@H](N)C[C@H]2N)OC[C@]1(C)O (stereo not given in full)	0.51% [at 18.6 µM]
O=C(NOC[C@H](O)CO)c1ccc(F)c(F)c1Nc1ccc(I)cc1F	0.0706%
COC(F)(F)C(Cl)Cl	0.176%
CC1=C(C(=O)OCCN(Cc2ccccc2)c2ccccc2)C(c2cccc([N+](=O)[O-])c2)C(P2(=O)OCC(C)(C)CO2)=C(C)N1 (stereo not given)	-0.0434%
NCCCC[C@H](NC(=O)[C@@H]1CCCN1C(=O)[C@@H]1CSSC[C@H](N)C(=O)N[C@@H](Cc2ccccc2)C(=O)N[C@@H](Cc2ccccc2)C(=O)N[C@@H](CCC(N)=O)C(=O)N[C@@H](CC(N)=O)C(=O)N1)C(=O)NCC(N)=O	1.47%
CCCCOC(=O)C(=O)Nc1cccc(-c2nn[nH]n2)c1	0.0092%
CNC(=O)c1c(I)c(C(=O)NCC(=O)Nc2c(I)c(C(=O)O)c(I)c(C(=O)NCCO)c2I)c(I)c(N(C)C(C)=O)c1I	0.0462%
C=CCN1CCCC1CNC(=O)c1cc(S(N)(=O)=O)cc(OC)c1OC (stereo not given)	0.224%
CO/N=C(\C(=O)N[C@@H]1C(=O)N2C(C(=O)O)=C(CSC(=O)c3ccco3)CS[C@H]12)c1csc(N)n1	0.102%
CC(CN(C)C)CN1c2ccccc2Sc2ccc(C(F)(F)F)cc21 (stereo not given)	-0.179%
Cn1nnnc1SCC1=C(C(=O)O)N2C(=O)[C@@H](NC(=O)[C@H](O)c3ccccc3)[C@H]2SC1	0.026% [at 18.6 µM]
CC(=O)N[C@@H](C=O)[C@@H](O)[C@H](O)[C@H](O)CO	0.0039%
CCCCC/C=C\CCC(=O)N[C@H]1[C@H](Oc2c3cc4cc2Oc2ccc(cc2Cl)[C@@H](O[C@@H]2O[C@H](CO)[C@@H](O)[C@H](O)[C@H]2NC(C)=O)[C@@H]2NC(=O)[C@H](NC(=O)[C@@H]4NC(=O)[C@H]4NC(=O)[C@@H](Cc5ccc(c(Cl)c5)O3)NC(=O)[C@H](N)c3ccc(O)c(c3)Oc3cc(O)cc4c3)c3ccc(O)c(c3)-c3c(O[C@H]4O[C@H](CO)[C@@H](O)[C@H](O)[C@@H]4O)cc(O)cc3[C@@H](C(=O)O)NC2=O)O[C@H](CO)[C@@H](O)[C@@H]1O	0.275% [at 18.6 µM]
CCCCCCCCCCCCCCCCCCOP(=O)([O-])OC1CC[N+](C)(C)CC1	-0.145% [at 18.6 µM]
CN(CCO)CC(O)Cn1cnc2c1c(=O)n(C)c(=O)n2C (stereo not given) (tested in a mixture with another compound)	-0.0265%
